Structures are written as SMILES. “And” between values parts separate entries of the source, which are not always exact repeats. Equal values may be shown once. In all, about 65,000 compounds went through this assay and about 45 (0.07%) were called active. These entries were drawn from the full list. Values without a mark were called inactive. Calls follow the shape of the full dose curve.
Potency is read from the fitted curve at half-maximal effect.

The test system of this experiment is Schistosoma mansoni peroxiredoxin 2 (Prx2). As to the kind of experiment: Schistosoma Mansoni Peroxiredoxins (Prx2). To be noted: S. mansoni Prx2 activity coupled to TGR/GSH (TGR is thioredoxin glutathione reductase), NADPH fluorescence loss, qHTS. The source says:
NIH Molecular Libraries Screening Centers Network [MLSCN]
NIH Chemical Genomics Center [NCGC]
David Williams [Illinois State University]
Schistosoma mansoni, a causative agent of schistosomiasis, resides in the bloodstream of their host up to 30 years without being eliminated by the host immune attack. One proposed survival mechanism is the production of an antioxidant "firewall" that neutralizes the oxidative assault of the host's immune attack. Schistosoma mansoni peroxiredoxins (Prx) are important parasite antioxidant proteins that play a crucial role in redox balance mechanisms. […] First, the proteins are essential for the parasite survival. […] Third, the protein(s) is amenable for study at the molecular level and can be produced in bacteria in large quantities, in soluble and active form. Inhibition of Prx activity was screened in a coupled-enzyme format with reducing equivalents being transferred from NADPH to […] intermediate via thioredoxin/glutathione reductase (TGR)-catalyzed reaction, then from thioredoxin to hydrogen peroxide via Prx-catalyzed electron transfer. A decrease in the fluorescence intensity of NADPH was used to measure the enzyme activity. Purified S. mansoni TGR and Prx were provided by Professor David L. Williams, Illinois State University.
NCGC Assay Protocol Summary:
100 mM phosphate buffer, pH 7.4, 10 mM EDTA, 0.01% Tween-20.
100 uM NADPH/25 nM TGR/700 uM GSH/50 nM Prx2 mixture in columns 1, 2, 5-48. Titration of control potassium antimonyl tartrate (PAT, from 1 mM, then 1:5) pin-transferred to lower half of column 2. Column 1 and upper half of column 2 are neutral (100% activity).
Three uL of reagents were dispensed to 1536-well Greiner black plates. Compounds and controls (20 nL) were transferred via Kalypsys PinTool. The plates were incubated for 15 min at room temperature, and then a 1 uL aliquot of 400 uM NADPH/700 uM GSH was added, immediately followed by a 1uL aliquot of 2.5 mM H2O2 (to start the reaction). The plate was transferred to ViewLux (Perkin-Elmer) High-throughput CCD imager where kinetic measurements (every 30 sec, for a total of 8 min) of NADPH fluorescence were taken using 365 nm excitation/450 nm emission filter set. During dispense, enzyme-containing reagent bottles were kept submerged into 4 deg C water bath to minimize degradation.
Keywords: NIH Roadmap, MLSCN, MLI, MLSMR, David Williams, Peroxyredoxin, Schistosoma mansoni, prx2, prx, , qHTS, NCGC
Background: qHTS replaces the single test concentration by a dilution series.
`COc1ccccc1-c1nc(NCCNC(C)=O)c2ccccc2n1`: the Potency is greater than 57 µM.
On to `O=C(c1cccc(F)c1)N1CCC2(CCCN(Cc3ccncc3)C2)CC1`, for which the Potency is greater than 57 µM.
`O=c1cc(-c2ccccc2)[nH]c2nc(Cl)ccc12`: the Potency is greater than 57 µM.
For the molecule `O=c1cc(-c2ccc(O)c(O)c2)oc2cccc(O)c12`, the Potency is greater than 57 µM.
Take `CC(C)C[C@@H](CC(=O)N[C@@H](CCC(=O)O)CC(=O)O)NC(=O)[C@@H]1CCCC[C@H]1NC(=O)C[C@@H](NC(=O)C[C@H](Cc1c[nH]c2ccccc12)NC(=O)[C@@H]1CCCC[C@H]1N)C(C)C`: the Potency is greater than 57 µM.
As for `C[N+]1(CCN=C=NC2CCCCC2)CCOCC1`, the Potency is greater than 57 µM.
Take `O=C(c1cc(C(F)(F)F)cc(C(F)(F)F)c1)N1CCC2(CC1)CN(c1ccncc1)C2`: the Potency is greater than 57 µM.
The figure for `O=C(c1csnn1)N1CCC[C@@]2(CCN(Cc3nccs3)C2)C1` is greater than 57 µM; for `COC(=O)[C@@]1(Cc2ccc(F)cc2)[C@H]2c3cc(C(=O)N4CCCC4)n(Cc4ccc(OC(F)(F)F)cc4)c3C[C@H]2CN1C(=O)c1ccccc1` it is greater than 57 µM; for `CC[C@]1(C)CC(=O)NC1=O` it is greater than 57 µM.
Consider `Cn1cc(-c2nc3cnc(N4CCNCC4)nc3n(CCC#N)c2=O)c2ccccc21`, for which the Potency was greater than 57 µM.
Consider `O=C(O)c1ccc(C(=O)c2ccccc2C(=O)O)cc1C(=O)O`, for which the Potency is greater than 57 µM.
In the case of `O=C1c2ccccc2C(=O)N1CCCSc1ccccc1`, the Potency is greater than 57 µM.
On to `O=C(O)COc1c(Cl)cc(Cl)c2cccnc12`, for which the Potency was greater than 57 µM.
The figure for `COc1cccc(Cn2c(=O)c(-c3cc(F)cc(F)c3)nc3cnc(OC)nc32)c1` is greater than 57 µM; for `CCC[C@@H]1C[C@@]1(CCC)C(NC(=O)c1ccc(-c2ccccc2)cc1)c1cccc(Cl)c1` (some centres undefined) it is greater than 57 µM.
Take `COc1cccc(-c2nc(Nc3ccncc3)c3ccccc3n2)c1`: the Potency is greater than 57 µM.
In the case of `Clc1ccc(C(c2ccc(Cl)cc2)n2cc[n+](C[C@@H](OCc3ccc(Cl)cc3Cl)c3ccc(Cl)cc3Cl)c2)cc1`, the Potency was greater than 57 µM.
Take `CC(=O)N1CCC2(CC1)CCN(c1ccncc1)CC2`: the Potency is greater than 57 µM.
For `CCOc1ccc(N=NS(=O)(=O)O)cc1`, the Potency is greater than 57 µM.
Regarding `NCCNCC1CCNCC1`, the Potency is greater than 57 µM.
On to `CN(C)c1cc2c(Nc3ccc4c(cnn4Cc4ccccc4)c3)ncnc2cn1`, for which the Potency was greater than 57 µM.
With `C[C@@H]1CC[C@H]2[C@H](C)[C@H]3[C@H](C[C@H]4[C@@H]5CC=C6C[C@@H](O)CC[C@@]6(C)[C@@H]5C[C@@H](O)[C@]34C)N2C1`, the Potency is greater than 57 µM.
For the molecule `CCNc1ncc2nc(CCc3ccccc3)c(=O)n(-c3ccc(OC)cc3)c2n1`, the Potency is greater than 57 µM.
As to `Oc1c(Br)cc(CN(Cc2cc(Br)c(O)c(Br)c2)C2CCCCC2)cc1Br`, the Potency is greater than 57 µM.
Regarding `COc1ccc(-n2c(=O)c(C)nc3cnc(N4CCOCC4)nc32)cc1`, the Potency is greater than 57 µM.
As for `C[C@@H](N)[C@@H](C)Cc1ccccc1`, the Potency is greater than 57 µM.
As to `CN1CCN2c3ccccc3Cc3ccccc3[C@@H]2C1`, the Potency is greater than 57 µM.
On to `CNc1nc(-c2ccccc2OC)nc2ccccc12`, for which the Potency was greater than 57 µM.
In the case of `O=C(Nc1ccccc1)N[C@H]1C[C@H](C(=O)O)Nc2cc(Cl)cc(Cl)c21`, the Potency was greater than 57 µM.
In the case of `COc1ccc(C(=O)N/N=C2/C(=O)c3c(C)cc(C)cc3CC2(C)C)cc1`, the Potency is greater than 57 µM.
On to `N#Cc1cc2[nH]c(=O)c(=O)[nH]c2cc1[N+](=O)[O-]`, for which the Potency is greater than 25.6 µM.
For the molecule `c1cncc(CNc2ccnc(-c3ccc4c(c3)OCO4)n2)c1`, the Potency is greater than 57 µM.
With `O=C(c1csnn1)N1CCC2(CCN(Cc3nccs3)CC2)CC1`, the Potency is greater than 57 µM.
In the case of `COCCNc1ncnc2ccc(-c3ccccc3CN(C)C)cc12`, the Potency is greater than 57 µM.
Consider `O=c1c(-c2ccc(F)cc2)nc2cnc(N3CCOCC3)nc2n1-c1ccccc1`, for which the Potency was greater than 11.4 µM.
Turning to `CC(=O)/C(=N\N=C(N)N)c1ccccc1`, the Potency was greater than 57 µM.
To `COCCn1c(=O)c(-c2ccccc2)nc2cnc(N3CCOCC3)nc21` belongs greater than 57 µM.
Regarding `CN(C)c1ncc2nc(-c3ccc(F)cc3)c(=O)n(Cc3ccc(F)cc3)c2n1`, the Potency is greater than 57 µM.
The figure for `O=C1NC(=O)[C@@](Cc2ccccc2)(c2cccnc2)N1` is greater than 57 µM; for `N#Cc1cccc(-c2ccc3ncnc(NCc4cccs4)c3c2)c1` it is greater than 57 µM.
In the case of `O=C(Oc1ccc2c(c1)CN(Cc1ccccc1)CO2)c1ccccc1`, the Potency is greater than 57 µM.
Turning to `O=C(O)c1nn(-c2ccc(Cl)cc2)c2c1C(=O)c1ccccc1C2=O`, the Potency is greater than 57 µM.
Take `O=C(O)c1c(Br)c(Br)c(Br)c(Br)c1C1c2ccc(O)cc2Oc2cc(O)ccc21`: the Potency was greater than 57 µM.
As to `c1ccc2c(Nc3ccncc3)nc(-c3ccc4c(c3)OCO4)nc2c1`, the Potency is greater than 57 µM.
`CCON=C1C(C)(C)C(C)(C)C(C)(C)C1(C)C`: the Potency is greater than 57 µM.
In the case of `Cc1ccc(-c2nn(CC(C)(C)C)c3ncnc(N)c23)cc1`, the Potency is greater than 57 µM.
As for `CN/C(=C\[N+](=O)[O-])NCCSCc1csc(CN(C)C)n1`, the Potency is greater than 57 µM.
As for `c1ccc2nc(C3=NCCN3)cnc2c1`, the Potency was greater than 57 µM.
The figure for `Cc1[nH]c(N)nc(=S)c1CCCNc1ccccc1` is greater than 57 µM; for `COc1ncc2nc(-c3ccc(Cl)cc3)c(=O)n(C)c2n1` it is greater than 57 µM; for `CCNc1ncc2ncc(=O)n(CCc3ccccc3)c2n1` it is greater than 57 µM.
Take `COc1ccccc1-c1cc(NCc2cccs2)ncn1`: the Potency is greater than 57 µM.
Regarding `O=C(c1csnn1)N1CCC2(CC1)CN(c1ncccn1)C2`, the Potency is greater than 57 µM.
To `COCCn1c(=O)c(-c2cccc(F)c2)nc2cncnc21` belongs greater than 57 µM; to `Cc1c2c(nc3ccccc13)-c1cccc(=O)n1C2`, greater than 57 µM.
Turning to `O=C(c1ccco1)N1CCC[C@@]2(CCN(c3ccccc3)C2)C1`, the Potency is greater than 57 µM.
The figure for `COc1ccc(C(=O)N2CCC3(CC2)CCN(c2ccccn2)CC3)cc1` is greater than 57 µM; for `CN(C)CC/C=C1\c2ccccc2CSc2ccccc21` it is greater than 57 µM; for `COc1ccccc1CNc1ncnc2ccc(-c3ccc4c(c3)OCO4)cc12` it is greater than 57 µM.
In the case of `CC(C)NC(=O)N1CCC2(CC1)CCN(C(=O)c1cccn1C)CC2`, the Potency is greater than 57 µM.
As to `COc1ccccc1CNc1ccnc(-c2c(C)noc2C)n1`, the Potency is greater than 57 µM.
For `O=C(c1cnccn1)N1CCC[C@@]2(CCN(Cc3ccncc3)C2)C1`, the Potency was greater than 57 µM.
With `COc1ccccc1N1CCN(CCN2C(=O)c3ccccc3C(C)(C)C2=O)CC1`, the Potency is greater than 57 µM.
`COC(=O)N1CCC2(CCCN(Cc3ccccc3OC)C2)CC1`: the Potency was greater than 57 µM.
Regarding `N#C/C(=C\c1ccc(O)c(O)c1)C(=O)NCc1ccccc1`, the Potency is > 57 µM and > 11.4 µM.
Take `COc1ccc(Oc2ncc3nc(-c4ccc(F)cc4)c(=O)n(C)c3n2)cc1`: the Potency is greater than 57 µM.
To `O=C(c1csnn1)N1CCC[C@@]2(CCN(c3cccc(-c4ccccc4)c3)C2)C1` belongs greater than 57 µM; to `Clc1ccc(C=Nc2ccc3c(c2)Cc2ccccc2-3)c(Cl)c1`, greater than 57 µM; to `CC(=O)N1CCC2(CCCN(c3ncccn3)C2)CC1`, greater than 57 µM.
The figure for `Cc1ccc(S(=O)(=O)NC(=O)NN2C[C@H]3CCC[C@@H]3C2)cc1` is greater than 57 µM; for `COc1ccc2[nH]cc(CCNc3ncnc4ccc(-c5ccc(C(=O)N(C)C)cc5)cc34)c2c1` it is greater than 57 µM; for `N#C/C(=C\c1ccc(O)c(O)c1)C(N)=O` it is greater than 57 µM.
Regarding `COC(=O)[C@@]1(Cc2ccc(F)cc2)[C@H]2c3cc(C(=O)N(C)C)n(CCc4c[nH]c5ccc(OC)cc45)c3C[C@H]2CN1C(=O)c1ccccc1`, the Potency was greater than 57 µM.
As to `CNc1ncnc2ccc(-c3cccc(NS(C)(=O)=O)c3)cc12`, the Potency is greater than 57 µM.
Consider `Nc1ccc2[nH]cc(CCC(=O)O)c2c1`, for which the Potency is greater than 57 µM.
The figure for `O=c1c(-c2ccc(F)c(F)c2)nc2cncnc2n1-c1ccccc1` is greater than 57 µM.
With `COCCn1c(=O)c(-c2cccs2)nc2cnc(N3CCN(C)CC3)nc21`, the Potency was greater than 57 µM.
To `O=C(O)c1nccnc1C(=O)Nc1ccc(Br)cn1` belongs greater than 57 µM; to `Cc1nc2cnc(N3CCN(C)CC3)nc2n(CCC#N)c1=O`, greater than 57 µM; to `COc1ccccc1N1CCN(C[C@@H]2CN3C(=O)N(C)c4ccccc4C3=N2)CC1`, greater than 57 µM.
On to `COC(=O)[C@@]1(Cc2ccc(OC)cc2)[C@H]2c3cc(C(=O)N4CCCC4)n(Cc4ccc(C(F)(F)F)nc4)c3C[C@H]2CN1C(=O)c1ccccc1`, for which the Potency is greater than 57 µM.
Take `CN(C)C(=O)c1ccc(-c2cncnc2Nc2ccccc2)cc1`: the Potency was greater than 57 µM.
To `NC(=O)c1ccc(OC[C@H](O)CN2CC=C(c3ccc(F)cc3)CC2)cc1` belongs greater than 57 µM.
As to `COc1ccc2c(=O)cc(-c3ccccc3)oc2c1O`, the Potency was greater than 57 µM.
On to `NCCCNCCCCN(CCCN)/[N+]([O-])=N/O`, for which the Potency was greater than 57 µM.
As to `OCCN1CCN(CC/C=C2\c3ccccc3Sc3ccc(C(F)(F)F)cc32)CC1`, the Potency was greater than 57 µM.
Consider `COCCn1c(=O)c(-c2cc(F)cc(F)c2)nc2cncnc21`, for which the Potency was greater than 11.4 µM.
The figure for `Cc1c(S(=O)(=O)O)ccc(N=Nc2c(O)c(C(=O)O)cc3ccccc23)c1Cl` is greater than 57 µM.

Values taken from PubChem BioAssay AID448 (National Center for Advancing Translational Sciences (NCATS), 2006).
